Shown are actives, neighbours in structure and some others; about 4.3% of the full set was active somewhere.
rCAG RNA binder: r(CAG) repeat RNA binding. TO-PRO-1 dye displacement fluorescence. inhibition, % at 3 µM. hit rate 1.3% among 370,000. AID 651821;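 active means inhibition above the plate cutoff, the mean of all test compounds on that plate plus 3 SD, cut at about 35% in these data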;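 further: 0% = DMSO alone and 100% = 100 µM mitoxantrone as full dye displacement; higher means more dye released from RNA so lower well fluorescence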
FAS TE block: blocks the thioesterase domain of human fatty acid synthase | P49327 | recombinant FAS-TE, OMFH fluorogenic substrate, fluorescence endpoint | inhibition, % at 15 µM | hit rate 0.67% among 360,000;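 active means compounds whose normalised, plate-corrected inhibition of enzyme fluorescence in the single-dose primary screen is 50% or more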;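 further: 0% = DMSO with enzyme and 100% = substrate without enzyme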
NadD block: NadD (S. aureus) enzyme inhibition; inhibition, % at 20 µM; purified NadD enzyme, colorimetric absorbance read-out; AID 602399; hit rate 0.78% among 360,000; in the data active means inhibition above about 26%
GRIN3A LBD mod: modulates the human NR3A ligand-binding domain; NR3A LBD differential scanning fluorimetry, Tm shift; 0% = protein alone, 100% = glycine-bound protein; Tm shift relative to glycine control, % at 25 µM; hit rate 2.5% among 340,000; AID 1259313;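 active means melting temperature shift of at least 10% of the positive control shift, at one fixed dose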
rCAG binder conf: r(CAG) RNA repeat binding, confirmation; TO-PRO-1 dye displacement fluorescence; shares compounds with rCAG RNA binder; inhibition, % at 3 µM; hit rate 70% among 4,300;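 active means inhibition above a per-plate cutoff, the mean inhibition of sample wells plus 3 SD, cut at about 35% in these data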;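 further: loss of TO-PRO-1 fluorescence as compound displaces dye from 1x1 AA loop RNA; 0% = DMSO only wells and 100% = 100 µM mitoxantrone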
DNA CAG counter: DNA CAG dye complex inhibition counter-screen; AID 652068; inhibition, % at 3 µM; d(CAG) DNA oligo TO-PRO-1 dye displacement, fluorescence; hit rate 94% among 4,300; shares compounds with rCAG RNA binder;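 active means inhibition above its plate's cutoff, the mean test-well inhibition plus 3 SD, cut at about 4.8% in these data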;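 further: 0% = DNA dye mix with DMSO and 100% = 100 µM mitoxantrone; hits displace the dye from DNA and so lower well fluorescence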
DNA CAG DR: counter-screen for rCAG binders: inhibitors of DNA CAG TO-PRO-1 complex. shares compounds with rCAG RNA binder. DNA CAG/GTC duplex TO-PRO-1 dye displacement fluorescence. IC50, µM. hit rate 20% among 250. AID 686960; in the data active means IC50 below about 10 µM
Active calls of the source: *; nt = not tested or not shown.

SMILES	rCAG RNA binder	FAS TE block	NadD block	GRIN3A LBD mod	rCAG binder conf	DNA CAG counter	others
C[C@@H]1ON(C)[C@H]2C[C@H]3c4[nH]c5c(-c6ccc7c(c6)OCO7)cccc5c4CCN3C(=O)[C@@H]12	6	nt	nt	nt	nt	nt
Cc1ccc(CN2CCCCC(NC(=O)c3ccc(-c4ccccc4)cc3)C2=O)cc1 (configuration not stated)	7	nt	nt	nt	nt	nt
Nc1cc2c(cc1[N+](=O)[O-])-c1ccccc1C2=NO	44*	-59	5	23*	30	24*
COc1ccc(-c2csc(N3C(=N)SCC3=O)n2)cc1	4	-10	-1	2	nt	nt
O=C(CN1C(=O)S/C(=C\C=C\c2ccccc2)C1=O)Nc1ccc(C(=O)O)cc1	54*	4	3	-1	46*	18*
CCCCS(=O)(=O)NC(=O)C1(C)CCN1C(=O)C/C=C/c1ccccc1 (configuration not stated)	9	-10	4	nt	nt	nt
O=C(CSc1nnc(-c2ccncc2)n1-c1ccc(Br)cc1)c1ccccc1	3	nt	nt	nt	nt	nt
N=C1SC(c2ccccc2)C(=O)N1c1ncc(Cc2ccccc2)s1 (configuration not stated)	45*	-2	12	-8	57*	19*
COc1cccc([C@@H]2CC=C(C(=O)O)[C@H](c3ccc(F)cc3)N2S(=O)(=O)c2ccc(C)cc2)c1	45*	-4	-1	3	37*	9.3*
O=C(N/N=C/c1ccc([N+](=O)[O-])o1)c1ccccc1NS(=O)(=O)c1cccs1	45*	5	4	0	41*	15*
CCOc1cc(C(=O)Nc2ccc(S(=O)(=O)Nc3nnc(CC)s3)cc2)cc(OCC)c1OCC	63*	-2	12	-8	67*	28*
Cc1[nH]n(-c2ccccc2)c(=O)c1C=Nc1cccc(F)c1	1	8	-2	1	nt	nt
O=[N+]([O-])c1cccnc1NCCNc1ncc(C(F)(F)F)cc1Cl	5	39	-7	-12	nt	nt
CCC1CCc2c(sc(NC(=O)C3CC=CCC3C(=O)O)c2C#N)C1 (configuration not stated)	59*	-10	2	-4	39*	11*
Cc1noc(NS(=O)(=O)c2ccc(N/C=C\C(=O)c3ccccc3)cc2)c1C	15	-4	12	-3	nt	nt
O=C1NC(=Nc2ccccc2Cl)S/C1=C\c1cccc([N+](=O)[O-])c1	54*	8	5	0	67*	26*
CC(C)N1C(=O)S/C(=C/c2ccccc2OCc2ccc(C(=O)O)cc2)C1=O	55*	4	2	0	56*	17*
Cc1nn(-c2ccccc2)c(C)c1/C=N/NC(=O)c1ccccc1NS(=O)(=O)c1cccs1	62*	-5	15	2	60*	21*
O=C(NC(=S)NNC(=O)c1cccs1)c1ccco1	1	-7	2	-1	nt	nt
CCc1nnc(NS(=O)(=O)c2ccc(N/C=C\C(=O)c3cccc(OC)c3)cc2)s1	49*	4	12	-15	63*	28*
COCCCN1C(=O)[C@H](CC(=O)NCC23CC4CC(CC(C4)C2)C3)[C@]2(C(=O)OC)CCCCC=C12	0	nt	nt	nt	nt	nt
O=C1C[C@@H](c2ccccc2)N=C2N(Cc3ccc4c(c3)OCO4)C/C(=C/c3ccccc3)N12	7	nt	nt	nt	nt	nt
Cc1[nH]nc2c1C(c1ccccc1)N(Cc1ccccc1)C2=O (configuration not stated)	3	nt	nt	nt	nt	nt
O=C(COc1cc2oc(=O)cc(-c3ccccc3)c2cc1Cl)NC(Cc1c[nH]c2ccc(O)cc12)C(=O)O (configuration not stated)	42*	20	4	-2	62*	24*
O=C(Nc1ccc(F)cc1)Nc1nnc(COc2ccccc2F)s1	63*	2	-1	36*	38*	27*
SMILES	rCAG RNA binder	FAS TE block	NadD block	GRIN3A LBD mod	rCAG binder conf	DNA CAG counter	others
CC1=C/C(=C(\c2cc(C)c(O)c(Br)c2)c2ccccc2S(=O)(=O)O)C=C(Br)C1=O	49*	3	10	-3	33	9.3*
O=S(=O)(Nc1ccc(S(=O)(=O)Nc2cccc3ccccc23)cc1)c1ccccc1	35*	2	1	4	24	5.5*
C/C(=N\NC(=O)C1CC1c1ccccc1)c1ccc(C)s1 (configuration not stated)	-2	-1	-1	2	nt	nt
CC1(C)CC(=O)C(C2C3=C(CC(C)(C)CC3=O)OC3=C2C(=O)CC(C)(C)C3)=C(O)C1	44*	-7	3	6	2	1
CSc1cccc(NC(N)=O)c1	0	-6	0	-1	nt	nt
COc1ccc(C=C2SC(=S)N(CCCC(=O)Nc3ccc(C(=O)O)c(O)c3)C2=O)cc1OC	80*	1	23	nt	75*	41*
Cc1ccc(-c2nc3c(Cl)cc(Cl)cc3c(=O)n2O)cc1	58*	-6	11	2	14	3
CC(C)(C)S(=O)N1C[C@@H]2CC(=O)C(CCO)=C2[C@H]1CCO (some centres not stated)	2	nt	nt	nt	nt	nt
CCCC[C@H]1C2CC(OC(=O)Nc3ccccc3C)C(C2)[C@H]2CCCCN21 (some centres not stated)	0	nt	nt	nt	nt	nt
CN(C)S(=O)(=O)c1ccc(S(=O)(=O)Nc2ccc3c(c2)oc2ccccc23)cc1	49*	39	7	22*	57*	19*
COc1ccc(Cn2ccc3ccc(-c4ccc5ccn(C(=O)C6CCCCC6)c5c4)cc32)cc1	16	nt	nt	nt	nt	nt
CC(C)(C)c1ccc(CC(=O)N2CCC2(C)C(=O)NS(=O)(=O)c2ccc(Cl)s2)cc1 (configuration not stated)	62*	-7	-3	nt	61*	24*
Cc1ccc2nc(-c3ccc(NC(=O)CSc4nccc(=O)[nH]4)cc3)sc2c1	40*	-8	8	-1	71*	33*	DNA CAG DR=>30
O=C(CN1CCCC1)NCC12CC3CC(CC(C3)C1)C2	0	-4	-1	-1	nt	nt
O=C(NC1CCN(Cc2ccccc2)CC1)c1cccc(S(=O)(=O)Nc2cc(C(F)(F)F)ccc2Cl)c1	64*	1	6	2	55*	17*
O=S(=O)(N/N=C1/CC(c2ccccc2)Oc2ccccc21)c1ccccc1 (configuration not stated)	36*	15	1	-4	32	9.6*
CC(=O)N1CCCN(S(=O)(=O)c2ccc3c(c2)n(C)c(=O)c(=O)n3C)CC1	4	nt	nt	nt	nt	nt
O=C1CC(c2ccccc2)Oc2cc(O)cc(O)c21 (configuration not stated)	3	-1	6	-6	nt	nt
NC(=O)c1c(NC(=O)COC(=O)c2ccc(O)c(Cl)c2)sc2c1CCCC2	39*	10	22	2	43*	15*
COC(=O)[C@H](C(C)C)N1CCc2nnn(CC3CCCCC3)c2-c2cc(F)ccc2S1(=O)=O	0	nt	nt	nt	nt	nt
COC(=O)C[C@@H]1CC[C@@H]2[C@@H](COc3ccc(NC(=O)Nc4cccc(Cl)c4)cc3C(=O)N2C)O1	6	nt	nt	nt	nt	nt
CN1CCc2c(sc(N)c2C(=O)c2ccc(Cl)cc2)C1	9	-15	-2	0	nt	nt
O=C(Nc1ccccc1C(=O)O)c1cc(S(=O)(=O)Nc2cccc(F)c2)ccc1Cl	45*	0	-2	-1	30	9.3*
N#Cc1cccc(NC(=O)OC2CCC23CCC(c2ccccc2)CC3)c1 (configuration not stated)	3	nt	nt	nt	nt	nt
